Results: PubChem BioAssay AID488969 (Vanderbilt High Throughput Screening Facility, 2010)
The full ranking holds about 110,000 compounds; the median of “z-score” is about -0.1, and the highest 2% start at about 2. The sample holds the highest values, similar compounds and a random draw of the others, so the mix is not that of the screen. The source made the active and inactive calls.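 Rule for the calls: active = z-score in the third read window above 3 or below -3; inactive = the rest.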

These compounds were tested against Metabotropic glutamate receptor 8 (Rattus norvegicus) (UniProt P70579) (assay: mGluR8 Gi/Go-coupled signaling modulation – cell-based, rat, thallium flux, HTS, primary screen (AID 488969)). Conditions: HEK293 rat mGluR8, GIRK (G protein-gated inwardly rectifying potassium channel) thallium flux, FluoZin2; at 10 µM; stronger effect = higher value; submaximal glutamate (EC20) added with thallium.
Metabotropic glutamate receptor 8 (Rattus norvegicus), sequence (P70579 whole entry, looked up): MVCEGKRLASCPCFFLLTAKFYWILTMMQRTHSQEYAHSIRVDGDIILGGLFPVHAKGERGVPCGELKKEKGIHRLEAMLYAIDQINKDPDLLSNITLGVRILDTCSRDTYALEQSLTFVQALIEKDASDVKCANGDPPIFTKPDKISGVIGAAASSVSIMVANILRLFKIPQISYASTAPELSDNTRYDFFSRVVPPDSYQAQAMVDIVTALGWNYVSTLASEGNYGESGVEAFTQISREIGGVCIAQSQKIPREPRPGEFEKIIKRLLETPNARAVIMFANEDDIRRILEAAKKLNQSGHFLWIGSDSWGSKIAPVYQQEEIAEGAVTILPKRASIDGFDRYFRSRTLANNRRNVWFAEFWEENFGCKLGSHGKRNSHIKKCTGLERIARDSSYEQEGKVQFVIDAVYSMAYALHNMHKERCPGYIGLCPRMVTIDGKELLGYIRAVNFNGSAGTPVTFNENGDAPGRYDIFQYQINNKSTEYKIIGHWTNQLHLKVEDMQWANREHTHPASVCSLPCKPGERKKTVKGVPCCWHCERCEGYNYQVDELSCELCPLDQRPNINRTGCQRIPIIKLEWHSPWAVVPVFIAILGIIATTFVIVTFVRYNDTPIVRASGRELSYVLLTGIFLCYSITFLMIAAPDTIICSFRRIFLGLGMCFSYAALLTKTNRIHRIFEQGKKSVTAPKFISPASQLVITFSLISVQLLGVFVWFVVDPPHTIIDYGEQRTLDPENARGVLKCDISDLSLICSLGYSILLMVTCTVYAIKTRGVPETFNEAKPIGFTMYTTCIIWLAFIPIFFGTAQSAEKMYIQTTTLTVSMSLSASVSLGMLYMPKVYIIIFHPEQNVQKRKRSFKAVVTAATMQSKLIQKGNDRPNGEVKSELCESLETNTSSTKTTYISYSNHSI

| Compound | z-score |
| --- | --- |
| O=C(Nc1ccc2c(c1)OCO2)c1noc2c1CCCCC2 | 0.597 |
| O=C(CC(=O)c1cc(Cl)ccc1O)c1ccccc1 | 3.32 (active) |
| O=C(CCN1C(=O)C2CC=C(Cl)CC2C1=O)NCc1ccco1 (stereo not given) | -0.187 |
| COc1cc2c(cc1NC(=O)Nc1cccc(C)c1)oc1ccccc12 | 2.68 |
| Cc1ccc(NC(=O)C(NC2CCCc3ccccc32)c2ccccc2)c([N+](=O)[O-])c1 (stereo not given) | 2.09 |
| Cc1ccc(C(=O)N/N=C2\SCC(=O)N2c2cc(C)ccc2C)cc1 | -0.396 |
| CC(=O)Nc1ccc(OCC(O)CN2C(C)CCCC2C)cc1 (stereo not given) | -0.417 |
| O=C(Nc1nnc(-c2ccccn2)o1)c1cccc(Br)c1 | 0.334 |
| Cn1c(=O)c2c(ncn2CC(=O)Nc2ccccc2)n(C)c1=O | 0.318 |
| O=C(Nc1nc(=O)c2ccccc2s1)c1ccccc1 | 14.9 (active) |
| Fc1ccccc1CSc1nc2ccccc2[nH]1 | 0.129 |
| CCc1ccc(S(=O)(=O)N2CC(=O)Nc3ccccc32)cc1 | -0.195 |
| COc1ccc(S(=O)(=O)N2CCCCC2)cc1NC(=O)c1ccc2ccccc2n1 | -0.376 |
| O=C(CCCN1C(=O)C2CCCCN2C1=O)N1CCN(c2ccc([N+](=O)[O-])cc2)CC1 (stereo not given) | 0.169 |
| Cc1ccsc1C(=O)OCC(=O)N1CC(=O)Nc2ccccc21 | -0.081 |
| O=C(CN1CCOCC1)Nc1ccc(Oc2ccccc2)cc1 | 1.91 |
| O=C(O)C1CCCCC1C(=O)Nc1cc(Cl)ccc1Cl (stereo not given) | 2.08 |
| OCCN(CCO)CC(O)COCCC12CC3CC(CC(C3)C1)C2 (stereo not given) | 0.239 |
| COc1ccc(CN2CCNC(=O)C2CC(=O)O)cc1OC (stereo not given) | 3.61 (active) |
| Cc1cc(C)nc(N2CCCC(C(=O)NCC(c3ccccc3)c3ccccc3)C2)n1 (stereo not given) | 0.0177 |
| O=[N+]([O-])c1ccc(OCCN2CCCCCC2)cc1 | 0.121 |
| N=C(N)SCc1nc2ccccn2c1Br | 0.308 |

| Compound | z-score |
| --- | --- |
| CC(C)CNC(C(=O)Nc1ccc([N+](=O)[O-])cc1Br)c1ccccc1 (stereo not given) | -0.337 |
| Nc1nc(SCc2ccccc2)[nH]c(=O)c1-c1ccccc1 | -0.741 |
| C=CCn1c(SCC(=O)c2[nH]c(C)c(C(=O)OCC)c2C)nc2scc(-c3ccc(OC)c(OC)c3)c2c1=O | -0.123 |
| CCc1cccc(NC(=O)C2CCCC2)c1 | 0.366 |
| Cn1c(SCC(=O)NCc2ccc3c(c2)OCO3)nnc1-c1c[nH]c2ccccc12 | -0.821 |
| O=C(NCC1COc2ccccc2O1)c1ccccc1 (stereo not given) | 0.298 |
| O=C(CSc1nc2c(cnn2-c2ccc(F)cc2)c(=O)[nH]1)N1CCOCC1 | 0.476 |
| CC(C)NC(=O)c1ccc2c(=O)n(Cc3ccco3)c(=S)[nH]c2c1 | 0.167 |
| CCn1c(SCC(=O)NC(C)(C)C)nnc1-c1ccoc1C | 0.155 |
| O=C(COc1ccccc1)NC(=S)Nc1cccc([N+](=O)[O-])c1 | 11.8 (active) |
| CCC1CCCCN1Cc1ccc(OC)c(C)c1C (stereo not given) | 0.363 |
| CCC(C)NC(=O)/C(=C/c1ccco1)c1ccccc1 (stereo not given) | -0.109 |
| COc1ccc(/C=C2\SC(=O)N=C2N)cc1OC | 0.0136 |
| O=C(NCCSc1c[nH]c2ccccc12)c1ccc(Br)o1 | -0.00412 |
| COc1ccccc1OCCNc1nc2c(c(=O)n(C)c(=O)n2C)n1C | 1.41 |
| Cn1c2ccccc2c(=O)c2c(=O)n(-c3ccccc3)c(C3CCCCC3)nc21 | -1.31 |
| Cc1ccc(C(=O)NNC(=S)NC(=O)COc2ccccc2)cc1 | 6.25 (active) |
| O=C(NNc1nc2ccccc2nc1C(F)(F)F)c1ccccc1 | 2.44 |
| CCC(C)C(=O)Nc1nc(C)c(-c2csc(Nc3ccccc3OC)n2)s1 (stereo not given) | -0.407 |
| COc1nc(-c2ccccc2)cc(-c2ccc(OC)c(OC)c2)n1 | -0.612 |
| S=c1[nH]nc(C2CC2c2ccc(Cl)cc2)n1-c1ccc(Cl)cc1 (stereo not given) | 0.549 |
| Cc1cc(=O)n2cc(-c3ccccc3)nc2[nH]1 | -0.318 |

| Compound | z-score |
| --- | --- |
| O=C(COC(=O)CCCOc1ccc(Cl)cc1Cl)NCc1ccc(F)cc1 | -0.191 |
| O=C(Oc1c(Cl)cc(Cl)c2cccnc12)c1ccco1 | 3.13 (active) |
| Nc1nc(Nc2ccccc2)nc(NCc2ccco2)c1[N+](=O)[O-] | 4.24 (active) |
| CCN1CCN(C(=O)c2cc3sccc3n2CC(=O)c2ccccc2)CC1 | -0.119 |
| O=C(O)CCC(=O)NC1CCCCCCC1 | 3.34 (active) |
| O=C(Nc1ccccc1Br)C1CCC(=O)N1Cc1ccccc1Cl (stereo not given) | 0.19 |
| Cc1ccc(-n2c(N)c(C(=O)NCc3cccnc3)sc2=S)cc1 | 0.285 |
| CC1CCc2c(sc(NS(=O)(=O)c3ccccc3)c2C(=O)OC(C)C)C1 (stereo not given) | 8.13 (active) |
| Cc1ccc(C)c(OCC(O)CN2CCC(CN3C(=O)c4cccc5cccc(c45)C3=O)CC2)c1 (stereo not given) | -0.000796 |
| COC(=O)c1cc(OC)c(OC)cc1NC(=O)Nc1ccccc1OC | -0.56 |
| Cc1cc(C)n(C(=O)c2ccc(C)c(F)c2F)n1 | -0.238 |
| CCOC(=O)C1=C(C)Nc2sc(C(=O)c3ccc(C)cc3)c(N)c2C1c1ccc(C(=O)OC)cc1 (stereo not given) | -0.284 |
| Cc1cc(C)c(CSc2ncc(-c3ccc([N+](=O)[O-])cc3)[nH]2)c(C)c1 | -0.26 |
| O=c1[nH]c(CN2CCc3ccccc3C2)nc2ccccc12 | 0.446 |
| Cc1ccc(C2C(C#N)=C(N)Oc3n[nH]c(-c4ccccc4)c32)o1 (stereo not given) | -0.499 |
| Cc1cccnc1NC(=S)NC(=O)/C=C/c1ccco1 | 0.37 |
| COc1ccc(C(=O)/C=C/c2cn(CN3CCN(C)CC3)c3ccccc23)cc1 | -0.629 |
| O=C(Nc1ccc(N2CCCC2)c(Cl)c1)c1ccc2c(c1)OCCO2 | 2.58 |
| NC(=S)N=Nc1c(O)n(Cc2ccc(Br)cc2)c2ccccc12 | -0.0836 |
| CC(C)(C)C(=O)Nc1ccc(-c2cn3ccsc3n2)cc1 | -1.44 |
| CCN(/N=C/c1cccs1)c1cc(=O)n(C)c(=O)[nH]1 | -0.0804 |
| CC(C)NC(=O)c1cc2cc(Br)ccc2oc1=O | -0.497 |

| Compound | z-score |
| --- | --- |
| COc1ccc(NC(=O)Nc2ncn(Cc3cccc(C(F)(F)F)c3)n2)cc1OC | 0.0572 |
| CCCCCCn1cnc2c(c1=O)c1nc3ccccc3nc1n2Cc1cccs1 | -1.43 |
| Cc1ccc2nsnc2c1S(=O)(=O)NC1CC1 | 0.516 |
| Fc1cc(F)c2nc(Nc3nc4cc5c(cc4s3)OCO5)sc2c1 | 1.9 |
| O=C(NN1CCOCC1)c1cc(-c2ccc(Br)cc2)nc2ccccc12 | 2.02 |
| CCCn1c(=N)n(CC(=O)OCC)c2ccccc21 | -0.118 |
| CC(=O)Nc1ccc(S(=O)(=O)NNC(=O)c2ccc(C)cc2)cc1 | -0.161 |
| CCOC(=O)CC1ON(C)C(=O)N1c1ccc([N+](=O)[O-])cc1 (stereo not given) | 0.0464 |
| O=C(CCCCCNS(=O)(=O)c1ccc(Br)cc1)NCCN1CCOCC1 | 0.263 |
| Cc1cccc(Nc2nnc(SCC3CCCCO3)s2)c1C (stereo not given) | -0.0272 |
| O=C(CSc1ccccn1)N1CCN(c2ccccc2)CC1 | 0.0291 |
| COc1ccc(C(=O)Nc2ccc(S(=O)(=O)NCc3ccco3)cc2)cc1OC | 3.13 (active) |
| CCOc1ccc2nc(NC(=O)C3CCCN(S(=O)(=O)c4cccs4)C3)sc2c1 (stereo not given) | 0.284 |
| CCOC(=O)c1cc2n(c1N)-c1ccccc1C2=O | 5.13 (active) |
| CCOC(=O)C1CCCN(C(=O)c2cc3c(-c4cccc(OC)c4)nn(C)c3s2)C1 (stereo not given) | -0.832 |
| O=C(C1CCC(CNS(=O)(=O)c2cccc3cccnc23)CC1)N1CCc2ccccc21 (stereo not given) | -0.0229 |
| O=C(O)Cc1csc(Nc2cccc(Cl)c2)n1 | 0.819 |
| COc1ccc2nc(NC3=NC(C(=O)Nc4ccc(C)cc4)CC(=O)N3)nc(C)c2c1 (stereo not given) | -0.114 |
| O=c1[nH]cnc2cc(Cl)ccc12 | -0.0535 |
| Cc1ccc(/C=C2/CCc3c([nH]c4ccccc34)C2=O)cc1 | 0.107 |
| Cc1ccc(CC(=O)N2CCN(c3cccc(C(F)(F)F)c3)CC2)cc1 | 6.97 (active) |
| COc1ccc(Nc2cc(C(=O)NCc3ccco3)c3ccccc3n2)cc1 | -0.00632 |

| Compound | z-score |
| --- | --- |
| Fc1ccccc1NC(=S)N/N=C/c1ccccc1Br | 13.4 (active) |
| O=C(NCc1cccnc1)c1cccc(C(F)(F)F)c1 | -0.793 |
| COc1cccc(-c2csc(N3CCN(C(=S)Nc4cccc(Cl)c4)CC3)n2)c1 | 0.143 |
| CCOc1ccc(OCC)c(-c2c(=O)n(OCc3ccccc3Br)c3ccccc3[n+]2[O-])c1 | 1.8 |
| Brc1ccc(-c2csc(-c3ccncc3)n2)cc1 | 0.161 |
| CN(C)c1ccc(/C=N/NC(=S)NCc2ccco2)cc1 | 0.0065 |
| CCc1cc2c(SCC(=O)c3ccccc3)ncnc2s1 | 0.275 |
| CCCC(=O)NC(=S)Nc1ccccc1C(F)(F)F | 0.25 |
| N#Cc1ccccc1CSc1ccc(-c2nc3ccccc3[nH]2)cn1 | -0.154 |
| Nc1ncn(C23CC4CC(CC(C4)C2)C3)n1 | -0.106 |
| COc1ccc(-c2csc(NC(=O)CN3C(=O)CCC3=O)n2)cc1OC | -0.147 |
| O=C(NC(=S)Nc1ncc(Br)cc1Br)c1cncc(Br)c1 | 0.278 |
| CCn1c(SCC(=O)O)nc2sc3c(c2c1=O)CCC3 | -1.62 |
| CC1(C)CC(c2nc(-c3ccc(Cl)cc3)cs2)CCS1 (stereo not given) | 0.117 |
| c1cn(C23CC4CC(CC(C4)C2)C3)cn1 | 4.17 (active) |
| CCCn1cc(NC(=O)C2CC(c3cccc(Br)c3)=NO2)cn1 (stereo not given) | -0.352 |
| CSc1ccc(/C=N/NC(=O)c2sccc2C)cc1 | -0.312 |
| CCCCN(CCCC)C(=S)N/N=C/c1c(C)[nH]n(-c2ccccc2)c1=O | 10.4 (active) |
| CNc1oc(-c2ccco2)nc1C#N | 0.498 |
| Fc1ccc2nc(Nc3nc4c(F)cc(F)cc4s3)sc2c1 | 6.16 (active) |
| CC(=O)C1CCN(Cc2ccccc2)CC1 | -0.262 |
| COc1ccccc1NC(=O)NCc1ccc2c(c1)OCO2 | 0.532 |
